From ChEMBL document CHEMBL3988442, “University of Dundee, Small-Polar-MMV Screening Library” (2021) come the findings set out here.

What all share (set-up): scale not given: direction of the effect not stated beside the values
Test [1] addresses Protein translocase subunit SecA (Escherichia coli (strain K12)) (UniProt P10408). Nature of the test: Assay to Identify E. coli SecA ATPase Inhibitors. The test is classed as functional. The settings on record: 30 µM.
The target of test [2] is T1, Ubiquitin-activating enzyme e1, putative (Leishmania donovani (strain BPK282A1)) (UniProt E9BSI1).
T1 sequence (whole entry): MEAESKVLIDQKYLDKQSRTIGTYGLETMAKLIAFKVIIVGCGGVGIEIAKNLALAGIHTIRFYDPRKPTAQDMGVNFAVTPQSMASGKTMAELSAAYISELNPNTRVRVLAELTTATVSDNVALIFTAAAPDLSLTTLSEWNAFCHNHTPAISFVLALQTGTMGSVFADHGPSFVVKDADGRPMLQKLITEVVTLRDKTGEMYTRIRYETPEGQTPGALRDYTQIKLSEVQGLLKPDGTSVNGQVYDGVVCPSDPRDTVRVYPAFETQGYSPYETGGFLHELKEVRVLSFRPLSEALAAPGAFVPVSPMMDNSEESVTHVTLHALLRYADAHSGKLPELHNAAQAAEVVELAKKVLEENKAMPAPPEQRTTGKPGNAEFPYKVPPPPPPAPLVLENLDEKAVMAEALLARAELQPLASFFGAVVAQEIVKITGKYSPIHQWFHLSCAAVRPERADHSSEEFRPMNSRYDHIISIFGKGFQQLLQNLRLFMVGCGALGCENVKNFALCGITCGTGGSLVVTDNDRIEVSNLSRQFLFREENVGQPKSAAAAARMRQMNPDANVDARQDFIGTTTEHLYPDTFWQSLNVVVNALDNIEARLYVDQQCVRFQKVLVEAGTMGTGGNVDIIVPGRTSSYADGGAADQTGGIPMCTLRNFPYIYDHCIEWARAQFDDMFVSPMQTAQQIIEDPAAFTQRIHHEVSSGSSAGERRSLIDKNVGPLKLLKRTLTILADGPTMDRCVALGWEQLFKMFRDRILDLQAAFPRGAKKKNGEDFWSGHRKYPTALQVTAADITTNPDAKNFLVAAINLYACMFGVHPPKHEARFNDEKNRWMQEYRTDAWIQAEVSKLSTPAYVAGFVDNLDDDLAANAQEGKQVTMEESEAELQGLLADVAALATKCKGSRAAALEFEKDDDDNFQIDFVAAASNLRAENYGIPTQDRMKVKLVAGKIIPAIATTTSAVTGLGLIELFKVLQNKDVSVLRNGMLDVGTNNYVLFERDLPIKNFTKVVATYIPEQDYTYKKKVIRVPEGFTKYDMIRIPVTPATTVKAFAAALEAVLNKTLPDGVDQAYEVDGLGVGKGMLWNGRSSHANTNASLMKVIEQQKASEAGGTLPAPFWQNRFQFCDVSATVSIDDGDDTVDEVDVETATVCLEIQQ
Nature of the test: Leishmania donovani Ubiquitin Activating Enzyme (LdE1). In kind it is functional. As to conditions: 30 µM.

Test [3] concerns the target T2, Aspartate--tRNA(Asp/Asn) ligase (Mycobacterium tuberculosis (strain ATCC 25618 / H37Rv)) (UniProt P9WFW3). Further: in the data most compounds retested in dose-response had high values.
T2 sequence (whole entry): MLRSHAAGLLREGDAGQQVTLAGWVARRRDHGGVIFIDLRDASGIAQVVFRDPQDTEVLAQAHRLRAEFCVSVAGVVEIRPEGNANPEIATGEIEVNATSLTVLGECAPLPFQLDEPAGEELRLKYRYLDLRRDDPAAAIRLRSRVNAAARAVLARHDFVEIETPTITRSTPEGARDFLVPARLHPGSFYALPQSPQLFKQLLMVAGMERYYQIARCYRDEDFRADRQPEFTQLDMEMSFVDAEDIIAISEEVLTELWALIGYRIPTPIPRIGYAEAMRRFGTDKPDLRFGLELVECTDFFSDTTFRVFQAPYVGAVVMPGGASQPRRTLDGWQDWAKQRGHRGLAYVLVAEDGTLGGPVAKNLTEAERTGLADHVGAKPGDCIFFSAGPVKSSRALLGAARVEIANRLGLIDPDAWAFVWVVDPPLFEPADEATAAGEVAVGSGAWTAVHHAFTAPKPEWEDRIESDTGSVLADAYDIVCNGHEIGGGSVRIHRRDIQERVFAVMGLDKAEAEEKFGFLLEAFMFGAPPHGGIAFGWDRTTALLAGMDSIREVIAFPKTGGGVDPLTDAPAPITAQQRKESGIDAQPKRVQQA
As to the kind of experiment: Assay for Asp RNA synthetase-1 from Mycobacterium tuberculosis. In kind it is functional. As to conditions: 30 µM.

For test [4], the target named is AMP-activated protein kinase, AMPK (Homo sapiens) (UniProt P54646+O43741+P54619+Q9UGJ0+Q9Y478+Q13131+Q9UGI9). As to the kind of experiment: AMP-dependent Kinase enzyme assay. An in vitro enzyme assay that detects ADP turnover that is directly proportional to AMPK activity. This uses naive AMPK that is activated during the assay with MK-8722. In kind it is functional. As to conditions: 30 µM.

Test [5] deals with Sialic acid-binding Ig-like lectin 9 (Homo sapiens) (UniProt Q9Y336). Nature of the test: Hs-Siglec9 ALPHAscreen SOP 20170721. The settings on record: 10 µM. For orientation: Bead proximity is the source of the signal in Alpha formats.
Test [6] deals with Trypanosoma cruzi. Nature of the test: Trypanosoma cruzi phosphomannomutase and mannose-1-phosphate guanylyltransferase assay. In kind it is functional. The settings on record: 10 µM.
For test [7], the target named is T3, Arginase-2, mitochondrial (Homo sapiens) (UniProt P78540).
T3 sequence (whole entry): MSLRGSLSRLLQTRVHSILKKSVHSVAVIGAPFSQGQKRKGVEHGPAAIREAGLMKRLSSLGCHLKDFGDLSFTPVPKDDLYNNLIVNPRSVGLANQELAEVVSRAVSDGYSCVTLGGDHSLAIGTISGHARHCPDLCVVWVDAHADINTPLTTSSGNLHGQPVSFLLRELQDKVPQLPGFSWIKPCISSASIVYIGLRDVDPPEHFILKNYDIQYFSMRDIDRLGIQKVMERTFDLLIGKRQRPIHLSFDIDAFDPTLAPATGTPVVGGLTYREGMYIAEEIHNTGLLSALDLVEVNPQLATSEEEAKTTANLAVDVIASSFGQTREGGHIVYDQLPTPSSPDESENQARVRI
As to the kind of experiment: in vitro enzyme assay to detect the production of urea directly proportional to the activity of Arginase II. Further: in the data most compounds retested in dose-response had high values. The test is classed as functional.

Test [8] concerns the target T4, Proteasome subunit beta (Trypanosoma cruzi) (UniProt O96673).
T4 sequence (whole entry): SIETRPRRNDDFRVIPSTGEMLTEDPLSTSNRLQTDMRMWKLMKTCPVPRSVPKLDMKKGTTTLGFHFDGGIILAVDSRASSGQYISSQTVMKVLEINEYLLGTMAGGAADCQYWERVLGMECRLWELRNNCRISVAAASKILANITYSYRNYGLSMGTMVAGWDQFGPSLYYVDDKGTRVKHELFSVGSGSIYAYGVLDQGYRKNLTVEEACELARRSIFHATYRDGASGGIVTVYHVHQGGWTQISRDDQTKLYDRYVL
As to the kind of experiment: Trypanosoma cruzi proteasome chymotrypsin-like activity (TcProtChymo) assay. Further: in the data most compounds retested in dose-response had high values. As to conditions: 9.37 µM. The test is classed as functional.

For test [9], the species on record is Homo sapiens. Nature of the test: To identify inhibition of the IFN signalling (Jak-Stat) pathway via expression of an eGFP reporter gene under the control of an IFN-stimulated response element (ISRE) containing MxA promoter. As to conditions: 30 µM. The test is classed as functional.
For test [10], the target named is Shiga toxin 2 (Escherichia coli O157:H7) (UniProt P09385+P09386). As to the kind of experiment: E. coli 0.157:H7 Shiga Toxin SOP - stx2 screening assay. In kind it is functional. As to conditions: 30 µM.
Test [11] concerns the target T5, Tyrosyl-tRNA synthetase, putative (Trypanosoma cruzi (strain CL Brener)) (UniProt Q4DSP6).
T5 sequence (whole entry): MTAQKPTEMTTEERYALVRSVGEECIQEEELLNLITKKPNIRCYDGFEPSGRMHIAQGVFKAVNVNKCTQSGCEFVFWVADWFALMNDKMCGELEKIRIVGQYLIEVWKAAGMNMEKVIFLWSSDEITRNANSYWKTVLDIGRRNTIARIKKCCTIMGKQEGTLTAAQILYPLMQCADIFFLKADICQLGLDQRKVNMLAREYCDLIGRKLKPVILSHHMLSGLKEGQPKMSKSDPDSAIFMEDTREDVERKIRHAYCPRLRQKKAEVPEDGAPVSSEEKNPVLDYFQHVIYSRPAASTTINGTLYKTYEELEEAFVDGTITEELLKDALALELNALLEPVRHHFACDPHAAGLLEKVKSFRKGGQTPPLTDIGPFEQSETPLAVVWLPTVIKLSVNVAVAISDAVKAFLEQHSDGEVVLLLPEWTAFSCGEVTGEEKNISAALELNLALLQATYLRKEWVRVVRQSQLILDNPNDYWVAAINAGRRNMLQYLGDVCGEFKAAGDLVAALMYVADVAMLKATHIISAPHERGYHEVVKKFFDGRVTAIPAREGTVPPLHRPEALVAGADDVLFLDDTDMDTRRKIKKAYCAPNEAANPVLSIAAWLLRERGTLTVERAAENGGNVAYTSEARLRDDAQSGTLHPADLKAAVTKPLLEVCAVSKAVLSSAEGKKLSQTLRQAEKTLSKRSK
Nature of the test: Trypanosoma cruzi tyrosyl tRNA synthetase (TcYRS) _High Tyrosine SOP. Further: in the data most compounds retested in dose-response had high values. In kind it is functional. The settings on record: 30 µM.

In test [12] the target is T5, Tyrosyl-tRNA synthetase, putative (Trypanosoma cruzi (strain CL Brener)). Nature of the test: Trypanosoma cruzi tyrosyl tRNA synthetase (TcYRS) SOP. In kind it is functional. The settings on record: 30 µM.
The target in test [13] is Chromo domain-containing protein 1 (Saccharomyces cerevisiae (strain ATCC 204508 / S288c) (Baker's yeast)) (UniProt P32657). As to the kind of experiment: ScCHD-1 Enzyme Inhibition Assay. Further: in the data most compounds retested in dose-response had high values. In kind it is functional. The settings on record: 30 µM.

For part of these data: Entries with a potency or affinity are not part of this list.

Sequence of Protein translocase subunit SecA (Escherichia coli (strain K12)) (P10408 whole entry): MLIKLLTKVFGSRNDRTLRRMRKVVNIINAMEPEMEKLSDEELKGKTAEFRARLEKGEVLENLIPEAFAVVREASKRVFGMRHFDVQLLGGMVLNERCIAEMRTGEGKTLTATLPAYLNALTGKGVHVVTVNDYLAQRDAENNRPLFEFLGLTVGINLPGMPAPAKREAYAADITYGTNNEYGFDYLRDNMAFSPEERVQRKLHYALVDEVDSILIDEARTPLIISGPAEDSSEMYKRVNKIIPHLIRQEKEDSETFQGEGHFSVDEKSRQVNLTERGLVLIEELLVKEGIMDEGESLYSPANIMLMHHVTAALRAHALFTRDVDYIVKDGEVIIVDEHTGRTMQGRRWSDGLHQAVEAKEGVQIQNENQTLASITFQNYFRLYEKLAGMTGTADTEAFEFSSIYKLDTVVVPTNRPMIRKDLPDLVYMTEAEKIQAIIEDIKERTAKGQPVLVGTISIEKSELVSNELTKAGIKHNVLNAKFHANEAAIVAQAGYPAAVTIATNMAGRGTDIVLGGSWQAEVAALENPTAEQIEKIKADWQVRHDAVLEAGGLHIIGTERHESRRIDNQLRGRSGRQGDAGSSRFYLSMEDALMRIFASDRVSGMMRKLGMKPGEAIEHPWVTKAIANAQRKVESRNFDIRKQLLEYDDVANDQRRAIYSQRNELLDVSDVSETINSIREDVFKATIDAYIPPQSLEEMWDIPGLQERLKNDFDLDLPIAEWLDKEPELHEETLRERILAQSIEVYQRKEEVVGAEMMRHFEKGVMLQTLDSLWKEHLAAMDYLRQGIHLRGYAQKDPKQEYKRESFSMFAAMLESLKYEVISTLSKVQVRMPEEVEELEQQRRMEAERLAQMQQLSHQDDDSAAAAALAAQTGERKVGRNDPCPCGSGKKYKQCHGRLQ
Sequence of Sialic acid-binding Ig-like lectin 9 (Homo sapiens) (Q9Y336 whole entry): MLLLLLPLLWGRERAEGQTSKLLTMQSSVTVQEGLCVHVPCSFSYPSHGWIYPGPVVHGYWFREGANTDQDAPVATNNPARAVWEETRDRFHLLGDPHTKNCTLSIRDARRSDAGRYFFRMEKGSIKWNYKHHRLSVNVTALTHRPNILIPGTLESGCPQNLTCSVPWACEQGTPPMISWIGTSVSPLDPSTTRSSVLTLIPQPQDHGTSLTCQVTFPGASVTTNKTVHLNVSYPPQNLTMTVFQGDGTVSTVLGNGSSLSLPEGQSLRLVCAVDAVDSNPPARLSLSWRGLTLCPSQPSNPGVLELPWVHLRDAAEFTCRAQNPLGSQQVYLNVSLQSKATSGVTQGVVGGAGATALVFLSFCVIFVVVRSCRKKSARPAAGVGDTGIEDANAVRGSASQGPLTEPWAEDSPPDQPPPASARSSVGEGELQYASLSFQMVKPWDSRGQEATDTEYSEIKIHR
Sequence of Chromo domain-containing protein 1 (Saccharomyces cerevisiae (strain ATCC 204508 / S288c) (Baker's yeast)) (P32657 whole entry, the tested form may be a part): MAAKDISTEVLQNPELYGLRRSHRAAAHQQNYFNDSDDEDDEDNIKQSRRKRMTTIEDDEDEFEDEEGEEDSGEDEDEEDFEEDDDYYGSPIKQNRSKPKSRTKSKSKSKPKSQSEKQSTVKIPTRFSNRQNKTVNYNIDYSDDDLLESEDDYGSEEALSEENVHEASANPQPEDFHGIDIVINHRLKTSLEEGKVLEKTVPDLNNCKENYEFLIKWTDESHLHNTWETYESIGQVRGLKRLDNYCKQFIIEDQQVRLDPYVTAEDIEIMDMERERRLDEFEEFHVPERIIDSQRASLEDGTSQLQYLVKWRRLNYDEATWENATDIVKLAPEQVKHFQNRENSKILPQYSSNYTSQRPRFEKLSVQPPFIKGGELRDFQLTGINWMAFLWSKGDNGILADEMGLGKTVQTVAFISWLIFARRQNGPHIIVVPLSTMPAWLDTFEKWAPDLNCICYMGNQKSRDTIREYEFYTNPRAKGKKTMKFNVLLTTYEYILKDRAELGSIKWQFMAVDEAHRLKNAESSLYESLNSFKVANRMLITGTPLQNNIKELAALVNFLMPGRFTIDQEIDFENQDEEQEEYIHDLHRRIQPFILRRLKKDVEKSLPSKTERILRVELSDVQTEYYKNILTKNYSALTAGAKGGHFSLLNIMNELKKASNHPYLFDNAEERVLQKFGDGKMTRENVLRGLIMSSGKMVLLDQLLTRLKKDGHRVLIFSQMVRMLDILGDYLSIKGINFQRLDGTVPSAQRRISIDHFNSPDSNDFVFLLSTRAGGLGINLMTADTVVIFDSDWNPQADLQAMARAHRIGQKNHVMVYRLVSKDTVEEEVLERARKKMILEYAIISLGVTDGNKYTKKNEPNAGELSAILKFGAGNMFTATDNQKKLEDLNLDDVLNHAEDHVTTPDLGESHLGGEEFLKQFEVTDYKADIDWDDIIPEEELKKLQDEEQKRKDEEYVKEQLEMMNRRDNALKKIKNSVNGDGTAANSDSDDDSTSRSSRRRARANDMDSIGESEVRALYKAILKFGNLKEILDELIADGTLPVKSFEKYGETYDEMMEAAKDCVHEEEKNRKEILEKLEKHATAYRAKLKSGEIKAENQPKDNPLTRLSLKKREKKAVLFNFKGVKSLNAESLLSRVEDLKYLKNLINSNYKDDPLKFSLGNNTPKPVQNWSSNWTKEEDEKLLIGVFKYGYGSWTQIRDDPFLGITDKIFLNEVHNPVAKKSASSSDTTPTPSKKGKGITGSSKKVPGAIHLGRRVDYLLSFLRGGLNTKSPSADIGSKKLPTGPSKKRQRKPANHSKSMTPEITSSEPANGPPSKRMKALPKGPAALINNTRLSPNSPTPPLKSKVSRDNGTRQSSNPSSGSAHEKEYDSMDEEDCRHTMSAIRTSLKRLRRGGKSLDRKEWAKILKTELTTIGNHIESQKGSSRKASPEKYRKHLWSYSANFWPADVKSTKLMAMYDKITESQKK

As for `COc1cc(OC)c(C2SCC(=O)Nc3n[nH]cc32)cc1OC` (centres undefined), the Percent Effect in test [1] is -4.64%; in test [2], 5.26%; in [3], 10.6%; in [4] it was 15.2%; in test [5], 0.428%; in test [6], -0.682%. The Percent Effect in test [7] (33.3 µM) was -7.1%; in test [8], 9.11%; in [9], 20.6%; in test [10], 10.6%; in [11], 2.13%; in test [12], 2.6%. In addition, the Percent Effect in [13] is -1.49%.
As for `COc1cccc(CNC(C)Cn2cccn2)c1OC` (centres undefined), the Percent Effect in [1] was -0.666%; in test [2], 2.6%; in test [3] it was 6.86%; in [4], 1.22%; in test [5], 3.25%; in [6], -0.749%. Also, the Percent Effect was 1.42% in test [7] (33.3 µM); 2.37% in test [8]; 7.27% in [9]; 0.638% in [10]; 1.94% in test [11]; 0% in test [12]. The Percent Effect in test [13] is -2.46%.
With `c1ccc(CN2CC[C@]3(C[C@@H](Oc4ccccn4)CO3)C2)nc1`, the Percent Effect was -4.14% in [1]; 18.7% in test [2]; -1.57% in [3]; -1.39% in [4]; -5.45% in [5]; -0.394% in test [6]. The Percent Effect is -12.4% in [7] (30 µM); 0.233% in [7] (33.3 µM); 5.02% in test [8]; 17.7% in [9]; -36.4% in test [10]; 2.13% in test [11]. Further, the Percent Effect in test [12] is 14.1%; in test [13] it was -0.948%.
`O=C1CSC(c2ccc(O)c(Cl)c2)c2c(n(C3CCOCC3)[nH]c2=O)N1` (centres undefined): the Percent Effect was -3.7% in test [1]; 20% in test [2]; -0.726% in [3]; 0.0426% in test [4]; 4.6% in [5]; 2.36% in test [6]. The Percent Effect in test [7] (30 µM) was 4.87%; in test [7] (33.3 µM), -14.3%; in test [8], 8.87%; in test [9], 8.4%; in test [10], -12.7%; in test [11] it was 9.52%. Besides, the Percent Effect is 17.9% in test [12] and -15.1% in test [13].
